Screening results: PubChem BioAssay, several laboratories
Compounds with a hit are over-represented: about 2.9% of the library has one in this group of screens.
GDH-TPI inh: GDH-TPI coupling enzyme inhibitors, primary screen, artefact control for M. tuberculosis FBA inhibitor project, biochemical, absorbance, full deck. GDH-TPI coupled enzyme counterscreen, NADH absorbance. inhibition, % at 4.8 µM. 360,000 compounds, 1.2% hits; in the data active = inhibition above about 30%;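 note: 0% = DMSO wells and 100% = wells lacking the enzyme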
Mtb hypoxia inh: PubChem AID 1159583 | 300,000 compounds, 0.1% hits | M. tuberculosis hypoxia-regulated fluorescent reporter, fluorescence | fluorescence inhibition, % (no concentration beside the values); in the data active = fluorescence inhibition mostly above about 23%, no sharp cut-off; inactive = mostly below about 17%
FBA Mtb inh: Mtb FBA enzyme inhibitors, primary screen, biochemical, fluorescence, strain H37Rv. Fructose-bisphosphate aldolase (Mycobacterium tuberculosis (strain ATCC 25618 / H37Rv)), …. purified M. tuberculosis FBA, fluorescence read-out. inhibition, % at 1 µM. 360,000 compounds, 2.3% hits; in the data active = inhibition above about 27%;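 note: 0% = vehicle and 100% = reference inhibitor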
Target sequence (P9WQA3 whole entry, looked up): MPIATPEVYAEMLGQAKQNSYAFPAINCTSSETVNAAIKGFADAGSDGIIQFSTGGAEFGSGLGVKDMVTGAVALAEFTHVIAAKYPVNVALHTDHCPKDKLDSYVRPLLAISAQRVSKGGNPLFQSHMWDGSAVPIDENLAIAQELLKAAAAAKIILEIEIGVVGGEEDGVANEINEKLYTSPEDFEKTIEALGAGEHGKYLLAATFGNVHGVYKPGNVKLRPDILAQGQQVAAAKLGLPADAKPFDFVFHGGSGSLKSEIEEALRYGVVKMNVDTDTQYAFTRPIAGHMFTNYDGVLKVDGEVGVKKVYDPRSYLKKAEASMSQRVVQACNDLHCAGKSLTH
FadD28 FP inh: inhibitors of FadD28 bisubstrate probe binding, primary screen, biochemical, fluorescence polarization, single point | AID 588549, 2011 | 360,000 compounds, 0.22% hits | inhibition, % at 12.5 µM; in the data active = inhibition above about 8.5%, passing the limit was not always enough
BioA inh: M. tuberculosis BioA enzyme inhibitors, primary screen, biochemical, plate reader, single point, HTS; 7,8-diaminopelargonic acid synthase BioA (Mycobacterium tuberculosis); purified M. tuberculosis BioA enzyme; inhibition, % at 9.99 µM; 360,000 compounds, 0.096% hits; AID 602481, 2012; in the data active = inhibition above about 40%
* marks the source's active call; other numbers are inactive results; / = no result given.

SMILES	GDH-TPI inh	Mtb hypoxia inh	FBA Mtb inh	FadD28 FP inh	BioA inh
CC1CC(=O)NN=C1c1ccc(N(C)C)c([N+](=O)[O-])c1 (stereo not given)	37*	1	-5	-2	5
COc1cccc(NC(=O)Nc2ccc(C(C)(C)C)cc2)c1	0	-7	-4	19*	/
O=C(Nn1c(O)c(C=C2N=c3ccccc3=N2)sc1=S)c1ccccc1	24	8	-10	15*	-1
COc1cc(-c2ccc3c(=O)c4ccccc4n(C)c3c2)cc(OC)c1OC	2	/	20	-6	8
Cc1ccnc(NC(=O)Cn2c(=O)oc3cc(S(=O)(=O)N4CCCC4)ccc32)c1	-16	4	0	-6	-1
CC(=NNc1nc(Nc2ccccc2)nc(N2CCOCC2)n1)c1cccs1	/	3	/	/	/
CN1C(=O)c2cc(NC(=O)c3ccno3)ccc2OC[C@H]2O[C@@H](CC(=O)NC3Cc4ccccc4C3)CC[C@@H]21	/	/	/	/	4
Cc1cc(C)n2nc(C(=O)N3CCCC(Nc4ccc(F)c(F)c4)C3)cc2n1 (stereo not given)	-4	2	3	-2	0
CCC(=O)Nc1ccc2c(c1)OC[C@@H](C)N(Cc1cccc(F)c1)C[C@H](C)[C@@H](OC)CN(C)C2=O	/	/	/	/	0
COc1ccc2[nH]c(C(=O)Nc3ncc(C)cc3Br)cc2c1	-3	9	6	-3	/
Cc1nn(Cc2ccccc2)c(C)c1C=NNC(=O)CNc1cccc(C(F)(F)F)c1	/	9	/	/	/
CC(=NNC(=O)C1CC1(c1ccccc1)c1ccccc1)c1cccs1 (stereo not given)	/	5	/	/	/
CCN(/N=C/c1ccc(Cl)cc1)c1cc(=O)n(C)c(=O)[nH]1	51*	/	0	-2	/
O=[N+]([O-])c1ccccc1NN=C1CCc2ccccc21	/	11	/	/	/
C[C@H]1CN([C@@H](C)CO)C(=O)Cc2cc(NC(=O)Nc3cccc4ccccc34)ccc2O[C@H]1CN(C)Cc1ccccc1	/	/	/	/	-2
O=C1C(=O)N(c2ccc(O)cc2)C(c2ccccc2[N+](=O)[O-])/C1=C(\O)c1ccccc1 (stereo not given)	36*	10	-5	0	1
CNCc1sccc1C	3	3	34*	0	/
COc1cc(N)c2ncccc2c1Cl	12	7	46*	0	-1
COc1ccc(C=CC(=O)c2ccc(OC)c(OC)c2)cc1O	40*	/	3	-3	4
Cc1cccc(C)c1-n1c(C)cc(C=NNc2ccc([N+](=O)[O-])cn2)c1C	/	10	/	/	/
C/C(=C\c1cccs1)C(=O)c1c(C)cc(C)[nH]c1=O	53*	15	2	-3	/
O=C(O)CC1S/C(=N/N=C/c2ccc(-c3ccccc3[N+](=O)[O-])o2)NC1=O (stereo not given)	40*	/	-5	0	-1
Cn1cnnc1SCc1ccc(C(=O)N=Nc2c(O)n(C)c3ccccc23)cc1	33*	8	2	-1	-1
CCCC1(C)Nc2ccccc2-c2nc3ccccc3n21 (stereo not given)	21	11	179*	-3	-2
CC(=O)Nc1ccc(N=Nc2ccccc2)cc1	36*	5	-4	1	/
Cc1nn(C)cc1NC(=O)C[C@H]1CC[C@@H]2[C@H](COc3ccc(NC(=O)C4CCC4)cc3C(=O)N2C)O1	/	/	/	/	-2
O=C(NCc1ccc(F)cc1)c1cnccn1	7	23	2	0	0
S=C(NN=Cc1ccc2c(c1)OCO2)NN=Cc1ccc2c(c1)OCO2	62*	6	1	-1	-2
COc1cc2c(cc1OC)CN(CC(=O)Nc1ccccc1SC)CC2	-1	11	1	0	/
